Experimental data: PubChem BioAssay AID1159580 (chemical genetic matrix, 2015)
Hit rate of the full screen: of about 5,500 compounds, about 2,000 (36%) were called active. Another 18% or so got no clear call; they are omitted. Rule as the data show it: active = normalized growth mostly below about 0.91 (no sharp cut-off); inconclusive = no clear call, values can overlap the other calls; inactive = mostly above about 0.92. Some of the results follow.

Assay: chemical genetic growth profiling, strain panel (AID 1159580);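 also: tested at 20 µM; growth read once vehicle control cultures reached saturation at 30 °C; 1 = growth at the plate median or of vehicle wells; lower values mean less growth of the strain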
Conditions: growth OD

Measured: normalized growth

CC(C)CCCC(C)[C@H]1CCC2C3C(=O)C=C4C[C@@H](O)CC[C@]4(C)C3CC[C@@]21C (stereo partly drawn)
inactive: S. cerevisiae deletion strains, locus YJL187C, strain SWE1, hits give low values 1 | S. cerevisiae deletion strains, locus YJR043C, strain POL32, hits give low values 1.01 | S. cerevisiae deletion strains, locus YJR066W, strain TOR1, hits give low values 0.948 | S. cerevisiae deletion strains, locus YKL009W, strain mrt4, hits give low values 1.07 | S. cerevisiae deletion strains, locus YKL068W, hits give low values 1.01 | S. cerevisiae deletion strains, locus YKL085W, strain MDH1 (second series), hits give low values 1.03 | S. cerevisiae deletion strains, locus YKL085W, strain MDH1, hits give low values 1.03 | S. cerevisiae deletion strains, locus YKL160W, strain elf1, hits give low values 0.981 | S. cerevisiae deletion strains, locus YKR001C, strain vps1, hits give low values 1.05 | S. cerevisiae deletion strains, locus YKR026C, strain gcn3, hits give low values 0.996 | S. cerevisiae deletion strains, locus YKR091W, strain srl3, hits give low values 1 | S. cerevisiae deletion strains, locus YLL001W, strain dnm1, hits give low values 0.998 | S. cerevisiae deletion strains, locus YLL026W, hits give low values 1.01 | S. cerevisiae deletion strains, locus YLL041C, strain sdh2, hits give low values 0.991 | S. cerevisiae deletion strains, locus YLR027C, strain aat2, hits give low values 0.989 | S. cerevisiae deletion strains, locus YLR039C, strain RIC1, hits give low values 1.08 | S. cerevisiae deletion strains, locus YLR058C, strain SHM2, hits give low values 1.06 | S. cerevisiae deletion strains, locus YLR102C, strain apc9, hits give low values 1.03 | S. cerevisiae deletion strains, locus YLR113W, strain HOG1, hits give low values 0.975 | S. cerevisiae deletion strains, locus YLR221C, strain rsa3, hits give low values 0.981 | S. cerevisiae deletion strains, locus YLR258W, strain gsy2, hits give low values 1.02 | S. cerevisiae deletion strains, locus YLR262C, strain YPT6 (second series), hits give low values 0.972 | S. cerevisiae deletion strains, locus YLR262C, strain YPT6, hits give low values 1.09 | S. cerevisiae deletion strains, locus YLR268W, strain sec22, hits give low values 1.07 | S. cerevisiae deletion strains, locus YLR320W, strain mms22, hits give low values 1.03 | S. cerevisiae deletion strains, locus YLR330W, strain CHS5, hits give low values 1.02 | S. cerevisiae deletion strains, locus YLR342W, strain FKS1 (second series), hits give low values 1.07 | S. cerevisiae deletion strains, locus YLR342W, strain FKS1, hits give low values 1 | S. cerevisiae deletion strains, locus YLR357W, strain rsc2, hits give low values 1.06 | S. cerevisiae deletion strains, locus YLR370C, strain arc18, hits give low values 0.984 | S. cerevisiae deletion strains, locus YLR371W, strain rom2, hits give low values 1.03 | S. cerevisiae deletion strains, locus YLR384C, strain iki3, hits give low values 0.997 | S. cerevisiae deletion strains, locus YLR418C, strain cdc73, hits give low values 1.04 | S. cerevisiae deletion strains, locus YML016C, strain PPZ1, hits give low values 1.03 | S. cerevisiae deletion strains, locus YML032C, strain rad52, hits give low values 1.02 | S. cerevisiae deletion strains, locus YML120C, strain ndi1, hits give low values 0.965 | S. cerevisiae deletion strains, locus YML124C, strain tub3, hits give low values 1.02 | S. cerevisiae deletion strains, locus YMR058W, strain fet3, hits give low values 0.992 | S. cerevisiae deletion strains, locus YMR078C, strain ctf18, hits give low values 1.05 | S. cerevisiae deletion strains, locus YMR125W, strain sto1, hits give low values 1.01 | S. cerevisiae deletion strains, locus YMR129W, hits give low values 0.989 | S. cerevisiae deletion strains, locus YMR205C, strain PFK2, hits give low values 1.05 | S. cerevisiae deletion strains, locus YMR223W, strain ubp8, hits give low values 1.02 | S. cerevisiae deletion strains, locus YMR231W, strain pep5, hits give low values 1 | S. cerevisiae deletion strains, locus YMR307W, strain GAS1, hits give low values 1.11 | S. cerevisiae deletion strains, locus YNL067W, strain RPL9B, hits give low values 1.02 | S. cerevisiae deletion strains, locus YNL071W, strain lat1, hits give low values 0.993 | S. cerevisiae deletion strains, locus YNL183C, strain NPR1, hits give low values 0.937 | S. cerevisiae deletion strains, locus YNL209W, strain ssb2, hits give low values 1 | S. cerevisiae deletion strains, locus YNL233W, strain BNI4, hits give low values 1.02 | S. cerevisiae deletion strains, locus YNL248C, strain rpa49, hits give low values 0.934 | S. cerevisiae deletion strains, locus YNL250W, strain rad50, hits give low values 1.03 | S. cerevisiae deletion strains, locus YNL271C, strain bni1, hits give low values 1.05 | S. cerevisiae deletion strains, locus YNL298W, strain CLA4, hits give low values 1.04 | S. cerevisiae deletion strains, locus YNL307C, strain MCK1, hits give low values 1.05 | S. cerevisiae deletion strains, locus YNL322C, strain KRE1 (second series), hits give low values 0.98 | S. cerevisiae deletion strains, locus YNR049C, strain mso1, hits give low values 0.996 | S. cerevisiae deletion strains, locus YNR052C, strain pop2, hits give low values 1.03 | S. cerevisiae deletion strains, locus YOL012C, strain htz1 1.19 | S. cerevisiae deletion strains, locus YOL147C, strain pex11, hits give low values 1.01 | S. cerevisiae deletion strains, locus YOR001W, strain rrp6, hits give low values 0.994 | S. cerevisiae deletion strains, locus YOR061W, strain CKA2, hits give low values 1.05 | S. cerevisiae deletion strains, locus YOR069W, strain VPS5, hits give low values 1.02 | S. cerevisiae deletion strains, locus YOR070C, strain gyp1, hits give low values 0.999 | S. cerevisiae deletion strains, locus YOR080W, strain dia2, hits give low values 1.04 | S. cerevisiae deletion strains, locus YOR083W, strain WHI5, hits give low values 0.969 | S. cerevisiae deletion strains, locus YOR106W, strain vam3, hits give low values 0.978 | S. cerevisiae deletion strains, locus YOR136W, strain idh2, hits give low values 1.04 | S. cerevisiae deletion strains, locus YOR144C, strain elg1, hits give low values 1.02 | S. cerevisiae deletion strains, locus YOR184W, strain ser1, hits give low values 1.06 | S. cerevisiae deletion strains, locus YOR231W, strain MKK1, hits give low values 1 | S. cerevisiae deletion strains, locus YOR265W, strain rbl2, hits give low values 0.996 | S. cerevisiae deletion strains, locus YOR270C, strain vph1, hits give low values 0.907 | S. cerevisiae deletion strains, locus YOR290C, strain snf2, hits give low values 1.07 | S. cerevisiae deletion strains, locus YOR316C, strain cot1, hits give low values 1.04 | S. cerevisiae deletion strains, locus YPL051W, strain arl3, hits give low values 0.981 | S. cerevisiae deletion strains, locus YPL055C, strain LGE1, hits give low values 1.05 | S. cerevisiae deletion strains, locus YPL078C, strain atp4, hits give low values 0.935 | S. cerevisiae deletion strains, locus YPL106C, strain sse1, hits give low values 1.08 | S. cerevisiae deletion strains, locus YPL240C, strain hsp82, hits give low values 0.985 | S. cerevisiae deletion strains, locus YPL241C, strain CIN2, hits give low values 1.01 | S. cerevisiae deletion strains, locus YPL256C, strain CLN2, hits give low values 0.989 | S. cerevisiae deletion strains, locus YPR119W, strain clb2, hits give low values 1.03 | S. cerevisiae deletion strains, locus YPR141C, strain kar3, hits give low values 1.03 | S. cerevisiae deletion strains, locus YPR163C, strain tif3, hits give low values 1.03 | S. cerevisiae deletion strains, locus YPR167C, strain met16, hits give low values 1.04 | S. cerevisiae deletion strains, strain wtn01, hits give low values 1.03 | S. cerevisiae strains, strain wild type, hits give low values 1.02
